Assay results taken from PubChem BioAssay AID651871 (Sanford-Burnham Center for Chemical Genomics, 2012).

test system: HL-1; experiment: cardiomyocyte survival under oxidative or metabolic stress – cell-based, panel, H9c2 and HL-1, ATP luminescence, set 2, SAR follow-up (AID 651871); details: H9c2/HL-1 cardiomyocytes, 2-deoxyglucose stress, with 2-deoxyglucose, run 16, at 79 µM (top of the series);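 also: cells exposed to stressor for 2 h before ATP readout; reference of the scale not given here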

SMILES | activity (protection/inhibition)
CCOC(=O)c1cccc(NC(=O)CNC(=O)c2cc(-c3cc(OC)c(OC)c(OC)c3)nc3ccccc23)c1 | 130%
COc1ccc2nc(-c3cc(OC)c(OC)c(OC)c3)cc(C(=O)NCC(=O)Nc3ccc(C(C)=O)cc3)c2c1 | 84.4%
COc1ccc2c(c1OC)C(=O)N1c3ccccc3C(=O)N(Cc3cccc(Cl)c3Cl)C21 (stereo not drawn) | -9.37%
